Test results reported in the supplement of paper PMC6555819.

Tests used:
Experiment in all cases: PBM binding z-score (relative to random genomic background probes); higher = stronger binding; sequences stand for … in GC…GCGATTGACAGCGTAGAATGAAGG
[1] = tested on: RARb homodimer (NR concentration 270 nM)
Outline: (§1)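 Binding buffer was PBS pH 7.4 with 2% milk, 0.02% Triton X-100, 1 mM DTT, 0.2 mg/mL BSA and 0.4 mg/ml salmon testes DNA. In it, ligand-free nuclear receptor dimers were incubated 1 h on custom Agilent 4×180K protein-binding microarrays carrying double-stranded probes. Antibodies against each partner (one per run) detected binding, and z-scores were calculated against random background probes after regression normalization of scanned fluorescence.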

[2] = tested on: RARg:RXRa (NR concentration 270 nM, RXRa partner concentration 90 nM)
Outline: as §1

[3] = tested on: RARg homodimer (NR concentration 270 nM)
Outline: as §1

[4] = tested on: RXRa DBDmut IVT, anti-RXR (DBD mutation: RXRa K156A/R161A, NR concentration 90 nM)
Outline: as §1

[5] = tested on: RXRa homodimer (NR concentration 180 nM)
Outline: as §1

[6] = tested on: THRa:RXRa (NR concentration 90 nM, RXRa partner concentration 90 nM)
Outline: as §1

[7] = tested on: THRa homodimer (NR concentration 90 nM)
Outline: as §1

[8] = tested on: VDR:RXRa (NR concentration 270 nM, RXRa partner concentration 90 nM)
Outline: as §1

[9] = tested on: VDR homodimer (NR concentration 270 nM)
Outline: as §1

Row | Sequence | PBM binding z-score [1] | PBM binding z-score [2] | PBM binding z-score [3] | PBM binding z-score [4] | PBM binding z-score [5] | PBM binding z-score [6] | PBM binding z-score [7] | PBM binding z-score [8] | PBM binding z-score [9]
1 | CCTTACGGGTCAAGGTTACAGCACGGGTGGTACG | 3.8 | 5.07 | 4.96 | 0.498 | 5.42 | 3.38 | 1.09 | 3.34 | 1.19
2 | ATCTCTAGGTAACCAAGTTCTGTGAATGCCGAAC | 0.202 | 0.225 | 0.194 | -0.0032 | 0.246 | 0.718 | 0.76 | 0.866 | 0.355
3 | TCACATAGGTAATACAGGTGAAAGTCGGCATCTA | 0.573 | 0.559 | 0.535 | 1.35 | 1.14 | 0.928 | -0.0751 | 1.09 | -0.296
4 | TCTTGTAGAGCAGCAGGTTAAGAAAGCTGGCCAA | -0.584 | -0.394 | -0.758 | -0.623 | -0.14 | -0.0931 | -1.03 | – | -1.08
5 | GCGACCGGGGCATCAGCAGGTTACCATAACTTAA | 1.37 | 2.27 | 1.64 | -0.302 | 0.943 | 1.61 | 0.295 | – | -0.185
6 | TCTGCTAGGTCAGTTGGTCGGCTAACGAGCTGCC | 2.21 | 2.28 | 3.11 | 0.384 | 0.902 | 1.17 | -0.205 | 0.0498 | -1.1
7 | CCTACTGGGCCAAATAGGTCATTGATGCCGATAA | 2.48 | 2.17 | 2.25 | -0.057 | 2.2 | 1.67 | -0.13 | 2.51 | 0.916
8 | CTCGAAAGGTCGGTTGTGGTGAGTATACGGATAA | 1.92 | 2.21 | 2.35 | 1.08 | 1.79 | 2.66 | 0.291 | 1.05 | 0.903
9 | ACTTACGGGTCAACGAGGTTATACCACGCGTATA | 3.79 | 5.84 | 5.48 | 3.08 | 6.66 | 3.97 | 1.34 | 7.92 | 4.44
10 | ATCGAAAGGTCGTGAGGTGATTATACAGAAAGGC | 2.49 | 4.47 | 3.99 | 1.6 | 5.42 | 3.17 | 1.15 | 3.61 | 1.07
11 | CCTAGAAGGCCAATCTGGGTCACTCAAGGCTTGA | 2.78 | 1.98 | 2.37 | 0.567 | 1.55 | 4.27 | 0.262 | 1.39 | 0.0868
12 | CGAACTAGCTCATTGACAGGACAGTGAATAGTAA | 0.184 | -0.00563 | 0.0455 | 0.00616 | -0.33 | -0.0508 | -0.291 | -0.486 | -0.0514
13 | CCAGGCAGGTGAAAGGTAACTCAGTCTGGTACGC | 0.447 | 0.784 | 0.255 | -0.641 | 1.53 | 0.824 | -0.15 | 0.277 | -0.0369
14 | ATCTCTAGGTAAAAGTTCAGGGAATCCCGAGGAT | 2.58 | 2.3 | 2.18 | 0.858 | 2.15 | 1.54 | 0.461 | 1.54 | 1.7
15 | AGAACGAGGGCAATCAGTTGATAGCACGGGTGGC | 1.08 | 1.25 | 1.74 | 1.89 | 0.909 | 1.04 | 0.0484 | – | 1.61
16 | GGAACGAGGGCATTCGAGTTGATAGCTTGGCGAT | 0.679 | 1.02 | 1.33 | 3.13 | 0.592 | 3.17 | -0.698 | – | 3.03
